The supplement of paper PMC7411054
Counter-ions that a name gives are not always drawn.

Tests used:
Settings in all cases: treatment time: 24 h
[1] = system: A549-ACTB-RAB5A; assay: lowest phenotypically active concentration; higher = less potent
Summary of the method: (§1)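 Two criteria together defined phenotypic activity: deviation and reproducibility. Deviation meant ≥3 of 4 wells beyond the 95th percentile of Euclidean distances in solvent control wells, and reproducibility meant a median replicate Pearson correlation above the 95th percentile of non-replicates. Wells had been treated for 24 h at 0.3, 1, 3 or 9 µM in fifteen gene-edited A549, HepG2 and WPMY1 reporter lines before live imaging.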

[2] = system: A549-GM130-SQSTM1; assay: as above
Summary of the method: as §1

[3] = system: WPMY1-GM130-SQSTM1; assay: as above
Summary of the method: as §1

[4] = system: A549-ACTB-RAB5A; assay: phenotypically active (imaging signature differs from DMSO and reproducible) at any of 0.3-9 uM (binary (1 = active, 0 = inactive)); higher = active
Summary of the method: as §1

[5] = system: A549-CANX-COX4; assay: as above
Summary of the method: as §1

[6] = system: A549-GM130-SQSTM1; assay: as above
Summary of the method: as §1

[7] = system: A549-TP53BP1-CLTA; assay: as above
Summary of the method: as §1

[8] = system: A549-TUBA1B-RELA; assay: as above
Summary of the method: as §1

[9] = system: HepG2-ACTB-RAB5A; assay: as above
Summary of the method: as §1

[10] = system: HepG2-CANX-COX4; assay: as above
Summary of the method: as §1

[11] = system: HepG2-GM130-SQSTM1; assay: as above
Summary of the method: as §1

[12] = system: HepG2-TP53BP1-CLTA; assay: as above
Summary of the method: as §1

[13] = system: HepG2-TUBA1B-RELA; assay: as above
Summary of the method: as §1

[14] = system: WPMY1-ACTB-RAB5A; assay: as above
Summary of the method: as §1

[15] = system: WPMY1-CANX-COX4; assay: as above
Summary of the method: as §1

[16] = system: WPMY1-GM130-SQSTM1; assay: as above
Summary of the method: as §1

[17] = system: WPMY1-TP53BP1-CLTA; assay: as above
Summary of the method: as §1

[18] = system: WPMY1-TUBA1B-RELA; assay: as above
Summary of the method: as §1

[19] = system: A549-TUBA1B-RELA; assay: lowest phenotypically active concentration; higher = less potent
Summary of the method: as §1

[20] = system: HepG2-ACTB-RAB5A; assay: as above
Summary of the method: as §1

| Structure (SMILES) | lowest phenotypically active concentration [1] [µM] | lowest phenotypically active concentration [2] [µM] | lowest phenotypically active concentration [3] [µM] | phenotypically active [4] | phenotypically active [5] | phenotypically active [6] | phenotypically active [7] | phenotypically active [8] | phenotypically active [9] | phenotypically active [10] | phenotypically active [11] | phenotypically active [12] | phenotypically active [13] | phenotypically active [14] | phenotypically active [15] | phenotypically active [16] | phenotypically active [17] | phenotypically active [18] | lowest phenotypically active concentration [19] [µM] | lowest phenotypically active concentration [20] [µM] |
| --- | --- | --- | --- | --- | --- | --- | --- | --- | --- | --- | --- | --- | --- | --- | --- | --- | --- | --- | --- | --- |
| O=C(CCCCCCC(=O)Nc1ccc([C@H]2O[C@@H](CSc3nc(-c4ccccc4)c(-c4ccccc4)o3)C[C@@H](c3ccc(CO)cc3)O2)cc1)NO [Tubacin] | 9 | 9 | 3 | 1 (active) | 0 (inactive) | 1 (active) | 0 (inactive) | 0 (inactive) | 0 (inactive) | 0 (inactive) | 0 (inactive) | 0 (inactive) | 0 (inactive) | 1 (active) | 1 (active) | 1 (active) | 1 (active) | 1 (active) |  |  |
| CCOC(=O)c1c2c3c(cccc3[nH]c1=O)C(=O)c1ccccc1-2 | 1 | 1 |  | 1 (active) | 0 (inactive) | 1 (active) | 0 (inactive) | 0 (inactive) | 0 (inactive) | 0 (inactive) | 0 (inactive) | 1 (active) | 0 (inactive) | 0 (inactive) | 0 (inactive) | 0 (inactive) | 0 (inactive) | 0 (inactive) |  |  |
| CC(C)(C)n1nc(-c2ccc(Cl)cc2)c2c(N)ncnc21 | 1 |  |  | 1 (active) | 0 (inactive) | 0 (inactive) | 0 (inactive) | 1 (active) | 1 (active) | 0 (inactive) | 0 (inactive) | 1 (active) | 0 (inactive) | 0 (inactive) | 0 (inactive) | 0 (inactive) | 0 (inactive) | 0 (inactive) | 9 | 3 |
| O=C(CCCCCCC(=O)NO)NO | 9 |  |  | 1 (active) | 0 (inactive) | 0 (inactive) | 0 (inactive) | 0 (inactive) | 1 (active) | 0 (inactive) | 0 (inactive) | 0 (inactive) | 0 (inactive) | 0 (inactive) | 0 (inactive) | 0 (inactive) | 0 (inactive) | 0 (inactive) |  | 9 |
| CCN1/C(=C/C(C)=O)Sc2ccc(O)cc21 | 9 |  |  | 1 (active) | 0 (inactive) | 0 (inactive) | 1 (active) | 0 (inactive) | 1 (active) | 0 (inactive) | 0 (inactive) | 0 (inactive) | 0 (inactive) | 1 (active) | 0 (inactive) | 0 (inactive) | 1 (active) | 0 (inactive) |  | 9 |
| Nc1ncnc2c1c(-c1ccc(Oc3ccccc3)cc1)nn2C1CCCC1 | 9 | 9 |  | 1 (active) | 0 (inactive) | 1 (active) | 0 (inactive) | 1 (active) | 0 (inactive) | 0 (inactive) | 0 (inactive) | 0 (inactive) | 0 (inactive) | 0 (inactive) | 0 (inactive) | 0 (inactive) | 1 (active) | 0 (inactive) | 3 |  |
| NC(=O)[C@@H](CCC(F)(F)F)N(Cc1ccc(-c2ncon2)cc1F)S(=O)(=O)c1ccc(Cl)cc1 [avagacestat] | 9 |  |  | 1 (active) | 0 (inactive) | 0 (inactive) | 0 (inactive) | 0 (inactive) | 1 (active) | 0 (inactive) | 0 (inactive) | 0 (inactive) | 0 (inactive) | 0 (inactive) | 0 (inactive) | 0 (inactive) | 0 (inactive) | 0 (inactive) |  | 9 |
| Cc1ccc(O)c([C@H](CCN(C(C)C)C(C)C)c2ccccc2)c1 [Tolterodine L-tartrate] | 9 | 9 | 9 | 1 (active) | 0 (inactive) | 1 (active) | 0 (inactive) | 0 (inactive) | 0 (inactive) | 0 (inactive) | 0 (inactive) | 0 (inactive) | 0 (inactive) | 0 (inactive) | 0 (inactive) | 1 (active) | 0 (inactive) | 0 (inactive) |  |  |
| Cc1nc2sccn2c(=O)c1CCN1CCC(=C(c2ccc(F)cc2)c2ccc(F)cc2)CC1 [Ritanserin] | 9 |  | 9 | 1 (active) | 0 (inactive) | 0 (inactive) | 0 (inactive) | 0 (inactive) | 0 (inactive) | 0 (inactive) | 1 (active) | 0 (inactive) | 1 (active) | 0 (inactive) | 0 (inactive) | 1 (active) | 0 (inactive) | 0 (inactive) |  |  |
| COc1ccc(CCc2nc3c(C)c(-c4c(C)noc4C)c(C)cc3n2CCN2CCOCC2)cc1 |  | 9 |  | 0 (inactive) | 0 (inactive) | 1 (active) | 0 (inactive) | 0 (inactive) | 0 (inactive) | 0 (inactive) | 0 (inactive) | 0 (inactive) | 0 (inactive) | 0 (inactive) | 0 (inactive) | 0 (inactive) | 0 (inactive) | 0 (inactive) |  |  |
| CC(C)NC[C@H](O)COc1cccc2ccccc12 [(S)-(-)-Propranolol hydrochloride] |  | 9 |  | 0 (inactive) | 0 (inactive) | 1 (active) | 0 (inactive) | 0 (inactive) | 0 (inactive) | 0 (inactive) | 0 (inactive) | 0 (inactive) | 0 (inactive) | 0 (inactive) | 0 (inactive) | 0 (inactive) | 0 (inactive) | 0 (inactive) |  |  |
| CC[C@H](Nc1ncnc2[nH]cnc12)c1nc2cccc(F)c2c(=O)n1-c1ccccc1 [idelalisib] | 9 |  |  | 1 (active) | 0 (inactive) | 0 (inactive) | 0 (inactive) | 0 (inactive) | 0 (inactive) | 0 (inactive) | 0 (inactive) | 0 (inactive) | 0 (inactive) | 1 (active) | 0 (inactive) | 0 (inactive) | 0 (inactive) | 0 (inactive) |  |  |
